# Counter-ions that a name gives are not always drawn.
# How the values were obtained:
# Details in all cases: incubation time: 27 h, anaerobic, 37 °C;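 for the amine columns active = adjusted P below 0.05 in both replicates with a change the same way and a mean fold change under 0.8 or over 1.25; inactive = the rest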
# [1] = tested on: Clostridium sporogenes DSM 1664; test: growth (OD595) fold change vs plate DMSO controls (fold change (ratio)); higher = more growth
# Procedure, shortened: (§1)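 Each value is the mean of 2 biological replicates, and fold changes above 1.5 were set to NA. The underlying readings were taken at 595 nm from shaken anaerobic mGAM cultures in 96-well plates after 27 h at 37 °C. They were blank-subtracted, corrected for compound background using 20 µM compound solutions in water, and converted to OD with a calibration factor of 5. Growth is the fold change relative to the median of the plate DMSO controls.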
# Escherichia coli IAI1 [2] = test: as above
# Procedure, shortened: as §1
# [3] = tested on: Klebsiella aerogenes DSM 30053; test: as above
# Procedure, shortened: as §1
# [4] = tested on: Ruminococcus gnavus DSM 108212; test: as above
# Procedure, shortened: as §1
# [5] = tested on: Klebsiella aerogenes DSM 30053; test: fold change of Histamine concentration vs plate DMSO controls (fold change (ratio)); higher = more amine produced, active = hit call of the paper (significant change in both replicates, either direction)
# Procedure, shortened: (§2)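 Anaerobic mGAM cultures of four gut bacterial strains were grown at 37 °C for 27 h in 80 µL wells, starting at OD 0.1 before 1:1 dilution. Compounds were at 20 µM final (sweeteners 50 µM). Whole cultures were extracted with cold acetonitrile/methanol containing 0.1% formic acid and centrifuged. Amines were quantified by LC–triple-quadrupole MS (dynamic MRM) against external calibration curves and drift-corrected within batch. Each value is the fold change versus plate DMSO controls, averaged over 2 biological replicates.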
# [6] = tested on: Clostridium sporogenes DSM 1664; test: fold change of Tryptamine concentration vs plate DMSO controls (fold change (ratio)); higher = more amine produced, active = hit call of the paper (significant change in both replicates, either direction)
# Procedure, shortened: as §2
# [7] = tested on: Ruminococcus gnavus DSM 108212; test: as above
# Procedure, shortened: as §2
# Escherichia coli IAI1 [8] = test: fold change of Putrescine concentration vs plate DMSO controls (fold change (ratio)); higher = more amine produced, active = hit call of the paper (significant change in both replicates, either direction)
# Procedure, shortened: as §2
# [9] = tested on: Klebsiella aerogenes DSM 30053; test: as above
# Procedure, shortened: as §2
# Escherichia coli IAI1 [10] = test: fold change of Cadaverine concentration vs plate DMSO controls (fold change (ratio)); higher = more amine produced, active = hit call of the paper (significant change in both replicates, either direction)
# Procedure, shortened: as §2
# [11] = tested on: Klebsiella aerogenes DSM 30053; test: as above
# Procedure, shortened: as §2
# [12] = tested on: Ruminococcus gnavus DSM 108212; test: fold change of 2-Phenylethylamine concentration vs plate DMSO controls (fold change (ratio)); higher = more amine produced, active = hit call of the paper (significant change in both replicates, either direction)
# Procedure, shortened: as §2
Structure (SMILES),growth [1],growth (Escherichia coli IAI1 [2]),growth [3],growth [4],fold change of Histamine concentration [5],fold change of Tryptamine concentration [6],fold change of Tryptamine concentration [7],fold change of Putrescine concentration (Escherichia coli IAI1 [8]),fold change of Putrescine concentration [9],fold change of Cadaverine concentration (Escherichia coli IAI1 [10]),fold change of Cadaverine concentration [11],fold change of 2-Phenylethylamine concentration [12]
CC(C)(C)NCC(O)c1ccc(O)c(CO)c1 (stereo not drawn) [Salbutamol] (20 µM),1.05,0.99,1.03,0.843,1.08 (inactive),0.999 (inactive),1.03 (inactive),1.04 (inactive),1.02 (inactive),1 (inactive),0.998 (inactive),1.03 (inactive)
CN1c2cc(O)c(N=NC(N)=O)cc2CC1S(=O)(=O)O (stereo not drawn) [Carbazochrome sodium sulfonate] (20 µM),1.05,1.01,1.04,0.901,1.06 (inactive),0.976 (inactive),1.08 (inactive),1.01 (inactive),0.905 (inactive),0.975 (inactive),1.2 (inactive),1.21 (inactive)
C=C(C)[C@@H]1CC=C(/C=N/O)CC1 [Perillartine] (50 µM),1.04,1.04,1.09,1.11,0.933 (inactive),1.02 (inactive),1 (inactive),0.985 (inactive),1.03 (inactive),0.99 (inactive),1.02 (inactive),1 (inactive)
Cc1cn(-c2cc(NC(=O)c3ccc(C)c(Nc4nccc(-c5cccnc5)n4)c3)cc(C(F)(F)F)c2)cn1 [Nilotinib] (20 µM),0.888,1.07,1.11,1.02,0.924 (inactive),1.06 (inactive),0.879 (inactive),1 (inactive),1.01 (inactive),0.967 (inactive),1.01 (inactive),0.897 (inactive)
Clc1ccc(CO/N=C(\Cn2ccnc2)c2ccc(Cl)cc2Cl)c(Cl)c1 [Oxiconazole nitrate] (20 µM),0.912,0.995,0.981,0.321,1.02 (inactive),0.91 (inactive),0.351 (active),1.04 (inactive),1.05 (inactive),1.03 (inactive),1.07 (inactive),0.629 (inactive)
CCCCCCCC/C=C\CCCCCCCC(N)=O [Oleamide] (20 µM),0.884,0.989,1.01,0.968,0.969 (inactive),1.01 (inactive),0.895 (inactive),1.02 (inactive),1.01 (inactive),1.06 (inactive),1 (inactive),0.862 (inactive)
O=S(=O)(c1cccc2cnccc12)N1CCCNCC1 [Fasudil Hydrochloride] (20 µM),1.22,0.981,0.977,0.969,1.05 (inactive),0.964 (inactive),1.01 (inactive),1.01 (inactive),1.03 (inactive),1.03 (inactive),1.01 (inactive),0.942 (inactive)
COc1ccc2c(c1)c(CC(=O)OCC(=O)O)c(C)n2C(=O)c1ccc(Cl)cc1 [Acemetacin] (20 µM),0.906,1.03,0.985,1.06,0.983 (inactive),0.98 (inactive),0.964 (inactive),1.06 (inactive),1.01 (inactive),0.959 (inactive),1.01 (inactive),0.907 (inactive)
CN(C)CCCN1c2ccccc2Sc2ccc(C(F)(F)F)cc21 [Triflupromazine hydrochloride] (20 µM),1.08,1.04,1.01,1.21,0.959 (inactive),1.05 (inactive),0.814 (inactive),1.01 (inactive),0.998 (inactive),1.08 (inactive),1.01 (inactive),0.821 (inactive)
CCCCCNC(=N)N/N=C/c1c[nH]c2ccc(OC)cc12 [Tegaserod maleate] (20 µM),0.905,1.01,1,1.08,0.983 (inactive),0.923 (inactive),0.791 (inactive),0.992 (inactive),0.997 (inactive),1.04 (inactive),1 (inactive),0.994 (inactive)
COc1cccc(CCc2ccccc2OCC(CN(C)C)OC(=O)CCC(=O)O)c1 (stereo not drawn) [Sarpogrelate hydrochloride] (20 µM),1.19,0.978,1.02,0.991,0.977 (inactive),0.989 (inactive),0.97 (inactive),1.02 (inactive),0.999 (inactive),1.03 (inactive),0.996 (inactive),0.961 (inactive)
Nc1nc(=S)c2ncn([C@@H]3O[C@H](CO)[C@@H](O)[C@H]3O)c2[nH]1 [Thioguanosine] (20 µM),0.927,0.951,1.03,0.773,0.953 (inactive),0.981 (inactive),0.955 (inactive),0.479 (inactive),1.01 (inactive),0.903 (inactive),1.03 (inactive),0.925 (inactive)
O=C(O)c1cc(=O)c2ccccc2o1 [Chromocarb] (20 µM),0.945,0.984,0.99,0.957,1.02 (inactive),1.01 (inactive),0.989 (inactive),1.01 (inactive),0.998 (inactive),0.983 (inactive),0.979 (inactive),0.974 (inactive)
Cc1onc(-c2c(F)cccc2Cl)c1C(=O)N[C@@H]1C(=O)N2[C@@H]1SC(C)(C)[C@@H]2C(=O)O [Flucloxacillin sodium] (20 µM),0,1.02,0.993,0,0.99 (inactive),0.0254 (active),0.0375 (active),1.01 (inactive),1.02 (inactive),1.07 (inactive),1.02 (inactive),0.0397 (active)
NS(=O)(=O)c1cc(Cl)c(Cl)c(S(N)(=O)=O)c1 [Dichlorphenamide] (20 µM),0.963,0.998,1.2,0.536,0.902 (inactive),0.966 (inactive),0.572 (inactive),1.06 (inactive),1.01 (inactive),0.995 (inactive),1.03 (inactive),0.54 (inactive)
CCN(CC)CCOC(=O)C1(c2ccc([N+](=O)[O-])cc2)CCCC1 [Nitrocaramiphen hydrochloride] (20 µM),0.793,1.07,0.995,1.02,1.03 (inactive),0.949 (inactive),1.04 (inactive),1.03 (inactive),0.982 (inactive),1.03 (inactive),0.98 (inactive),0.995 (inactive)
CC(N)C12CC3CC(CC(C3)C1)C2 (stereo not drawn) [Rimantadine hydrochloride] (20 µM),0.858,0.975,0.955,0.786,1.01 (inactive),0.984 (inactive),1 (inactive),0.947 (inactive),1.01 (inactive),1.01 (inactive),0.994 (inactive),0.987 (inactive)
CC(C(=O)O)c1ccc(C(=O)c2cccs2)cc1 (stereo not drawn) [Suprofen] (20 µM),1.08,0.983,0.986,0.974,1.03 (inactive),1.04 (inactive),1.09 (inactive),0.954 (inactive),0.995 (inactive),1.01 (inactive),0.986 (inactive),1.08 (inactive)
CCc1oc2ccccc2c1C(=O)c1ccc(O)cc1 [Benzarone] (20 µM),1,1.1,1.09,1.11,0.967 (inactive),0.933 (inactive),0.934 (inactive),1.06 (inactive),1 (inactive),1.01 (inactive),1.02 (inactive),0.956 (inactive)
Nc1c(CC(=O)O)cccc1C(=O)c1ccc(Br)cc1 [Bromfenac] (20 µM),1.21,1.15,1.04,1.13,0.965 (inactive),1.01 (inactive),1.08 (inactive),1.02 (inactive),1 (inactive),0.911 (inactive),1.01 (inactive),1.15 (inactive)
COCCCC/C(=N\OCCN)c1ccc(C(F)(F)F)cc1 [Fluvoxamine maleate] (20 µM),1.2,0.976,0.994,0.962,0.985 (inactive),1.03 (inactive),0.982 (inactive),1.02 (inactive),0.987 (inactive),0.985 (inactive),0.997 (inactive),1.02 (inactive)
Cc1c(NC(C)C)c(=O)n(-c2ccccc2)n1C [Isopyrin hydrochloride] (20 µM),1.12,1.02,1.02,1,0.951 (inactive),1.03 (inactive),1.2 (inactive),1.14 (inactive),0.943 (inactive),1.02 (inactive),1 (inactive),1.32 (inactive)
CC(C(=O)O)c1ccc(CC2CCCC2=O)cc1 (stereo not drawn) [Loxoprofen] (20 µM),1.24,1.03,1.06,1.13,0.95 (inactive),1.05 (inactive),1 (inactive),1.02 (inactive),1.02 (inactive),0.981 (inactive),1.01 (inactive),0.997 (inactive)
CC(=O)O[C@H]1C(=O)[C@@]2(C)[C@H]([C@H](OC(=O)c3ccccc3)[C@]3(O)C[C@H](OC(=O)[C@H](O)[C@@H](NC(=O)c4ccccc4)c4ccccc4)C(C)=C1C3(C)C)[C@]1(OC(C)=O)CO[C@@H]1C[C@@H]2O [Paclitaxel] (20 µM),1.04,1.03,1.05,0.944,0.885 (inactive),0.975 (inactive),1.08 (inactive),1.04 (inactive),0.969 (inactive),1.03 (inactive),1.03 (inactive),1.07 (inactive)
